Experimental data published in PubChem BioAssay (NCI).
Values joined by “and” are separate entries in the source; they are usually repeats but may differ in a detail not shown here. Equal values may be shown once. Compounds without any hit were thinned out: in the full panel of roughly 83,000, 20% have a hit.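 A percent growth of 40 corresponds to 60% growth inhibition; 0 means no net growth; -100 means all cells died. Active threshold: below 10.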 Active and inactive are the calls of the source.

System: MDA-MB-468 breast
Assay: NCI-60 one-dose screen, 48 h (100 = growth as untreated, 0 = no growth, -100 = all killed)
Details: 10 µM unless noted

Compound | growth
CS(=O)c1nccc(-c2c(-c3ccc(F)c(OCCc4ccccc4)c3)nc3sccn23)n1 (centres undefined) | -39.4% (active)
c1ccc(-c2nc3sc(C(c4ccccc4)c4ccccc4)nn3c2-c2ccccc2)cc1 | 96.1% (inactive)
COc1ccc(N(C)c2ncnc3occ(C)c23)cc1 | 30.2% (inactive)
C=C(C)[C@@H]1CC[C@]2(C(=O)NCCCN(CCC#N)CCC#N)CC[C@]3(C)[C@H](CC[C@@H]4[C@@]5(C)CCC(=O)C(C)(C)[C@@H]5CC[C@]43C)[C@@H]12 | 116% (inactive) and 90.6% (inactive)
O=C(Nc1ccc(CO)cc1)c1ccccc1Nc1ccnc(C(F)(F)F)c1 | 123% (inactive)
COc1cc(-c2ccc[nH]2)[nH]c1/C=C1\N=C(C)C(CC(=O)OCC(C)(C)C)=C1C | -79.2% (active)
C1=Cc2ccccc2N(c2nnc(-c3ccccc3)o2)c2ccccc21 | 98.7% (inactive)
O=C(NCCCNc1nccc(-n2ccc3cccnc32)n1)c1c(F)cccc1F | 101% (inactive)
COc1cc2nc(N3CCCC3)nc(NCCc3ccccc3)c2cc1OC | 6.66% (active)
COc1ccc(-c2cc(NC(=O)Nc3ccc4ncsc4c3)no2)cc1 | 99.2% (inactive)
Cc1ccnc2c1ccc1c(C)ccnc12 | -17.8% (active)
CCCCCCCCCCCCCCCCNC(=O)OC(C)C | 36.1% (inactive)
COc1cc(Nc2ncccc2NC(=O)c2cn(Cc3cccc(Oc4ccccc4)c3)nn2)cc(OC)c1 | 65.9% (inactive)
COc1ccc2oc(-c3ccc(Cl)cc3)c(N3CCN(C)CC3)c2c1 | -53.5% (active)
